A selection: hits, their analogues and other compounds. The true share with any hit is near 7.3%.
FLuc modulator – inhibits or activates purified firefly luciferase, miR-21 counter-screen. Potency, µM (series often up to 57.5 µM), actives largely listed as inhibitors. 6.9% of 360,000 active. P08659. purified FLuc, Km substrates, luminescence inhibition. AID 588342; further: nearly all actives have a fitted effect of over 55% in size
Target sequence (P08659 whole entry, looked up): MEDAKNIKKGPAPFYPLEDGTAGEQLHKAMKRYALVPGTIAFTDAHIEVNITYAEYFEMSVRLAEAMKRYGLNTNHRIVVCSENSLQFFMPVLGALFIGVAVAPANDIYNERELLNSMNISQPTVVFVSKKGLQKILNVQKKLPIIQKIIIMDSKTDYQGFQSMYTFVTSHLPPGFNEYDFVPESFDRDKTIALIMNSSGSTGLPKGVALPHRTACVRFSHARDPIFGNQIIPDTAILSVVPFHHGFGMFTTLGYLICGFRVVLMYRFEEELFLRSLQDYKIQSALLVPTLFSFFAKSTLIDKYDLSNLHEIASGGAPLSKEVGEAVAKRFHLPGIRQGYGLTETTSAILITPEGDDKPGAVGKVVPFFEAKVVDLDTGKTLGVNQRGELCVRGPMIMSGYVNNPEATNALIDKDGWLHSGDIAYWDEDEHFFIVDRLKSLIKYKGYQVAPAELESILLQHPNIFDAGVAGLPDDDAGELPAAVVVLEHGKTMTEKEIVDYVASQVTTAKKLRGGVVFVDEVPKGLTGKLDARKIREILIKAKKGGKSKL
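Purified P. pyralis luciferase, 10 nM final, with Km-level 10 uM D-luciferin and 10 uM ATP in 50 mM Tris acetate pH 7.5, 10 mM Mg acetate, 0.01% Tween-20, 0.05% BSA; 6-point qHTS titration about 60 µM downward; luminescence read.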
NPC1 promoter act – NPC1 promoter activation; Huh7 NPC1 promoter luciferase reporter, 24 h; Potency, µM (doses to about 9.22 µM), actives largely listed as activators; 2.4% of 320,000 active; further: nearly all actives have a fitted effect of over 60% in size
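Luminescence read-out of NPC1 promoter-driven luciferase in stably transfected Huh7 cells; compounds delivered in DMSO and left 24 h at 37C, 5% CO2, qHTS titration format.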
SMN2 splice up – increases expression of the SMN2 splice variant. HEK293 SMN2-luciferase splicing reporter, luminescence, 30-36 h. Potency, µM (top dose mostly 46.1 µM), hits mostly activators. 2.8% of 210,000 active. AID 1458; further: nearly all actives have a fitted effect of over 55% in size
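HEK293 cells carry an SMN2 minigene-luciferase reporter in which exon 7 inclusion puts luciferase in frame. Cells were seeded at 2000 cells/well, attached for 10-12 hours, then exposed to compounds for 30-36 hours at 37C before ONE-Glo luminescence.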
Rab9 promoter act – activators of Rab9 promoter; Huh7 Rab9 promoter-luciferase reporter, luminescence, 24 h; Potency, µM (highest dose often 9.22 µM), most hits filed as activators; 2.8% of 320,000 active; further: nearly all actives have a fitted effect of over 60% in size
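Steps: seed 1500 Huh7 Rab9-luc cells per well, rest 2 h at 37 °C; add compound in DMSO; incubate 24 h; add luciferase reagent, 10 min ambient; read luminescence.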
KinaseGlo FLuc – Kinase-Glo luciferase inhibition (counter-screen); Kinase-Glo luciferase, ATP luminescence, 8 min; Potency, µM (titrated, usually from 38.3 µM), actives largely listed as inhibitors; 0.28% of 200,000 active; AID 1379; further: nearly all actives have a fitted effect of over 60% in size
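Compounds were added to a substrate mix at pH 7.2 (50 mM imidazole, 10 uM ATP, within the enzyme's linear range), followed by Kinase-Glo detection reagent; luminescence was measured after 8 minutes at ambient temperature.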
ELG1 genotoxic – genotoxicity induction in ELG1-luciferase HEK293T cells. Potency, µM (highest dose often 46 µM), hits mostly activators. HEK293T ELG1-luciferase reporter, luminescence, 16 h. AID 504466. 1.3% of 330,000 active; further: nearly all actives have a fitted effect of over 60% in size
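16 hr compound incubation (37 °C, 5% CO2) of HEK293T cells carrying luciferase-tagged ELG1; luciferase then measured by ONE-Glo luminescence after 30 min at RT.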
Of the large screens only hits and unclear results are named; the others gave an inactive call. The call rests on the fitted dose curve; in most records, active means well fitted curve in the direction sought with a large enough effect; inconclusive means small, poorly fitted or top-dose-only effect, or another doubt; inactive means no such curve, though single readings can be large; an effect the other way counts as inactive or inconclusive.

NC1=NC(=Nc2ccccc2)c2ccccc21	SMN2 splice up inconclusive, ELG1 genotoxic inconclusive
CCC(=O)c1c(NC(CC)CO)cc(C)oc1=O (centres undefined)	none
COc1ccc2c(Cl)c(C(N)=O)sc2c1	FLuc modulator 15µM
CCN(CC)c1ccc(N=Cc2ccccc2[N+](=O)[O-])cc1	FLuc modulator 3.79µM
COc1ccc(NC(=O)c2ccc3[nH]c(C)c(C)c3c2)cc1	FLuc modulator 13.5µM, Rab9 promoter act inconclusive (no result: SMN2 splice up, KinaseGlo FLuc)
Cc1ccc(N2C(=O)CS(=O)(=O)CC2=O)cc1	none
Cn1c2ccccc2c2nnc(SCC(N)=O)nc21	none (no result: SMN2 splice up, KinaseGlo FLuc)
COCCCNC(=O)Cc1c(C)c2c(cc(C)c3c(C(C)(C)C)coc32)oc1=O	FLuc modulator 11µM (no result: SMN2 splice up, KinaseGlo FLuc)
CCc1ccc([C@H]2C(C(=O)O)=C[C@@H](CC3CCCC3)N2S(=O)(=O)c2ccc(C)cc2)cc1	none (no result: FLuc modulator, NPC1 promoter act, SMN2 splice up, Rab9 promoter act, KinaseGlo FLuc)
O=C(NC1CCCCC1)c1cc2ccccc2cc1O	FLuc modulator 16.9µM, NPC1 promoter act inconclusive (no result: SMN2 splice up, KinaseGlo FLuc)
Cc1ccccc1C(=O)NC1CCCCCCC1	FLuc modulator 12µM, NPC1 promoter act 2.82µM, Rab9 promoter act 2.51µM, ELG1 genotoxic 16.4µM (no result: SMN2 splice up, KinaseGlo FLuc)
O=C(N/N=C/c1coc2ccccc2c1=O)c1cc(Br)ccc1O	none (no result: SMN2 splice up, KinaseGlo FLuc)
COc1ccc(OCC(=O)Nc2cccc(-c3nc4ccccc4[nH]3)c2)cc1	FLuc modulator 9.5µM, NPC1 promoter act inconclusive, SMN2 splice up inconclusive
COC(=O)c1ccc(NC(=O)c2cc3sccc3n2C)cc1	FLuc modulator 10.7µM (no result: SMN2 splice up)
CCNS(=O)(=O)c1ccc(NC(=O)Nc2ccccc2OC)cc1	FLuc modulator 16.9µM (no result: SMN2 splice up)
Cc1ccc(NC(=O)CSc2ncnc3ccccc23)cc1S(=O)(=O)N1CCCCC1	none
O=C1c2ccccc2C(=O)N1c1cccc2cccnc12	none
Cn1c(SCC(=O)NCC2CCCO2)nnc1-c1c[nH]c2ccccc12 (centres undefined)	none
COCc1cc(C)nc(SCC(=O)Nc2cccc(C)c2C)c1C#N	none
Cc1cc(=O)oc2cc(NC(=O)c3ccccc3OC(F)F)ccc12	FLuc modulator inconclusive, NPC1 promoter act 4µM, Rab9 promoter act 3.2µM, ELG1 genotoxic inconclusive (no result: SMN2 splice up, KinaseGlo FLuc)
O=C(COc1ccccc1Cl)Nc1nc(-c2cccs2)cs1	FLuc modulator 16.9µM
COc1ccc(-c2nn(-c3ccccc3)cc2/C=N/NC(=O)c2cccc(S(=O)(=O)Nc3ccccc3OC)c2)cc1	SMN2 splice up inconclusive
CC(C)c1ccc2oc(-c3cccc(NC(=O)c4ccc5c(c4)OCCO5)c3)nc2c1	FLuc modulator 2.13µM (no result: NPC1 promoter act, Rab9 promoter act, KinaseGlo FLuc, ELG1 genotoxic)
Cc1cccn2c(=O)c(C=C(C#N)C#N)c(N3CCN(c4ccccc4)CC3)nc12	none (no result: SMN2 splice up, KinaseGlo FLuc)
COc1ccc(/C=N/NC(=O)c2ccccc2O)cc1COc1ccccn1	none (no result: SMN2 splice up, KinaseGlo FLuc)
Nc1nnc(SCC(=O)c2ccco2)s1	none
CCN(CC)C(=O)c1ccc2c(c1[N+](=O)[O-])C(=O)c1ccccc1C2=O	NPC1 promoter act 2.82µM, SMN2 splice up 12.6µM, Rab9 promoter act 2.24µM, ELG1 genotoxic inconclusive
CCCCn1c(=O)[nH]c2nc3cc(N)ccc3nc2c1=O	NPC1 promoter act inconclusive, SMN2 splice up inconclusive, Rab9 promoter act 3.2µM
Cc1ccc([N+](=O)[O-])cc1NC(=O)CCc1ccccc1	none
O=C(NCCC1=CCCCC1)C1CCN(S(=O)(=O)c2cccs2)CC1	none
Cc1ccc(C)c(NC(=O)c2cc(-c3cc(C)ccc3O)n[nH]2)c1	FLuc modulator 3.01µM, NPC1 promoter act 2µM, ELG1 genotoxic inconclusive (no result: SMN2 splice up, KinaseGlo FLuc)
COc1ccc(Nc2cc(C(=O)N3CCc4ccccc4C3)c3ccccc3n2)c(OC)c1	FLuc modulator 15.1µM
O=C(CN1C(=O)S/C(=C\C=C\c2ccccc2)C1=O)N1CCOCC1	FLuc modulator 4.78µM (no result: SMN2 splice up, KinaseGlo FLuc)
OCC1O[C@H](O)C(Cl)C(O)C1O (some centres undefined)	none (no result: FLuc modulator, ELG1 genotoxic)
